Measured values: ChEMBL document CHEMBL3988442, “University of Dundee, Small-Polar-MMV Screening Library” (2021)
Values joined by “and” are separate entries in the source; they are usually repeats but may differ in a detail not shown here. Identical values can stand only once. For part of these data: Results with a measured potency or affinity are listed apart.

Tests used:
Parameters in all cases: scale not given: direction of the effect not stated beside the values
[1] = molecular target: Protein translocase subunit SecA (Escherichia coli (strain K12)) (UniProt P10408); test: Assay to Identify E. coli SecA ATPase Inhibitors; assay type: functional; conditions: 30 µM
[2] = molecular target: T1, Ubiquitin-activating enzyme e1, putative (Leishmania donovani (strain BPK282A1)) (UniProt E9BSI1); test: Leishmania donovani Ubiquitin Activating Enzyme (LdE1); assay type: functional; conditions: 30 µM
T1 sequence (whole entry): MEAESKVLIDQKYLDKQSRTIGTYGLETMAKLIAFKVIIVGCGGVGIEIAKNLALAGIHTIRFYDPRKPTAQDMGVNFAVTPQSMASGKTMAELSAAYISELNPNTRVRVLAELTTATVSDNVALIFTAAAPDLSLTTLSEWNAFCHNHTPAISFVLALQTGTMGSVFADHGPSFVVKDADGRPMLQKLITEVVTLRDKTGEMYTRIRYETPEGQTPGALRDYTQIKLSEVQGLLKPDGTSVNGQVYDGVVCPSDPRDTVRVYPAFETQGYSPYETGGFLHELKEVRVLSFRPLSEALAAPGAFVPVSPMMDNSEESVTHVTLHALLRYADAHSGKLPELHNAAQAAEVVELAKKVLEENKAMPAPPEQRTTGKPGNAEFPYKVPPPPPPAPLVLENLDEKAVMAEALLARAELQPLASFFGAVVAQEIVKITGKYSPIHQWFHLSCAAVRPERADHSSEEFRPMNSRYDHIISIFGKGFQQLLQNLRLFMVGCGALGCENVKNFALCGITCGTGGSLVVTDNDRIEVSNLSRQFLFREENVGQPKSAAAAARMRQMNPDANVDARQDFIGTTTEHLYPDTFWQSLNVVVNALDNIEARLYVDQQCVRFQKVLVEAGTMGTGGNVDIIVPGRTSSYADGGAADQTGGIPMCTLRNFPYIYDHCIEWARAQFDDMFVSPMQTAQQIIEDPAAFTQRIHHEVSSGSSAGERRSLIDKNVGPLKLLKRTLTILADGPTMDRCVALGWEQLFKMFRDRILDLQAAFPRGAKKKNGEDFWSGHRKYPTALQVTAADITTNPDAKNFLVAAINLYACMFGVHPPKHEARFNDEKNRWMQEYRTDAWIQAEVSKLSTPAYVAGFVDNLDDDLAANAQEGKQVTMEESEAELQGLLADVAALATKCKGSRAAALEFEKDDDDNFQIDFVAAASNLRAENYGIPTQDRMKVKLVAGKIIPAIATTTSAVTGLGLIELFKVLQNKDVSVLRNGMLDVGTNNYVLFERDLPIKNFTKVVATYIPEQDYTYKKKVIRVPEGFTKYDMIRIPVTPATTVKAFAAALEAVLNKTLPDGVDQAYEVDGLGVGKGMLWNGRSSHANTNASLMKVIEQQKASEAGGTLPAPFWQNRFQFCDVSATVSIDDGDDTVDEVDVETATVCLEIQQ

[3] = molecular target: AMP-activated protein kinase, AMPK (Homo sapiens) (UniProt P54646+O43741+P54619+Q9UGJ0+Q9Y478+Q13131+Q9UGI9); test: AMP-dependent Kinase enzyme assay. An in vitro enzyme assay that detects ADP turnover that is directly proportional to AMPK activity. This uses naive AMPK that is activated during the assay with MK-8722; assay type: functional; conditions: 30 µM
[4] = molecular target: Sialic acid-binding Ig-like lectin 9 (Homo sapiens) (UniProt Q9Y336); test: Hs-Siglec9 ALPHAscreen SOP 20170721; conditions: 10 µM
Trypanosoma cruzi = test: Trypanosoma cruzi phosphomannomutase and mannose-1-phosphate guanylyltransferase assay; assay type: functional; conditions: 10 µM
[5] = molecular target: T2, Arginase-2, mitochondrial (Homo sapiens) (UniProt P78540); test: in vitro enzyme assay to detect the production of urea directly proportional to the activity of Arginase II; assay type: functional; note: in the data most compounds retested in dose-response had high values
T2 sequence (whole entry): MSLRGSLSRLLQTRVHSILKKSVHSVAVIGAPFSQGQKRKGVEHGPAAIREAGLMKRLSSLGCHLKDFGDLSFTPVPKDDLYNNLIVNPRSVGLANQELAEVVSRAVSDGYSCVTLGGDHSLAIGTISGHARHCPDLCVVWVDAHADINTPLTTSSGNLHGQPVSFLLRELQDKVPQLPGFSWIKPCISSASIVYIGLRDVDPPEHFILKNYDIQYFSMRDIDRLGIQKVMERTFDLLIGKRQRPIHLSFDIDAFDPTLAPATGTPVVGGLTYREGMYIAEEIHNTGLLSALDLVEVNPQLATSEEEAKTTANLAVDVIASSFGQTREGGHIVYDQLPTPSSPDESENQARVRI

[6] = molecular target: T3, Proteasome subunit beta (Trypanosoma cruzi) (UniProt O96673); test: Trypanosoma cruzi proteasome chymotrypsin-like activity (TcProtChymo) assay.; note: in the data most compounds retested in dose-response had high values; assay type: functional; conditions: 9.37 µM
T3 sequence (whole entry): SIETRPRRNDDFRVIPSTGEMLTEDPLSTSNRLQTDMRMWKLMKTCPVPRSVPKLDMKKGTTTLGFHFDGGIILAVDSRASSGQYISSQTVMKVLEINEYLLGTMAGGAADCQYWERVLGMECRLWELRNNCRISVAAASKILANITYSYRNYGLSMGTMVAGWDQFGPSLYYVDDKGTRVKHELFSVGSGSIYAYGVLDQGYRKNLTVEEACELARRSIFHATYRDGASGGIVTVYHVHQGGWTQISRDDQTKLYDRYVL

N/A = test: Trypanosoma cruzi proteasome luciferase counter-screen; assay type: functional; conditions: 9.37 µM
Homo sapiens = species on record: Homo sapiens; test: To identify inhibition of the IFN signalling (Jak-Stat) pathway via expression of an eGFP reporter gene under the control of an IFN-stimulated response element (ISRE) containing MxA promoter.; assay type: functional; conditions: 30 µM
[7] = molecular target: T4, Tyrosyl-tRNA synthetase, putative (Trypanosoma cruzi (strain CL Brener)) (UniProt Q4DSP6); test: Trypanosoma cruzi tyrosyl tRNA synthetase (TcYRS) _High Tyrosine SOP; assay type: functional; conditions: 30 µM; note: in the data most compounds retested in dose-response had high values
T4 sequence (whole entry): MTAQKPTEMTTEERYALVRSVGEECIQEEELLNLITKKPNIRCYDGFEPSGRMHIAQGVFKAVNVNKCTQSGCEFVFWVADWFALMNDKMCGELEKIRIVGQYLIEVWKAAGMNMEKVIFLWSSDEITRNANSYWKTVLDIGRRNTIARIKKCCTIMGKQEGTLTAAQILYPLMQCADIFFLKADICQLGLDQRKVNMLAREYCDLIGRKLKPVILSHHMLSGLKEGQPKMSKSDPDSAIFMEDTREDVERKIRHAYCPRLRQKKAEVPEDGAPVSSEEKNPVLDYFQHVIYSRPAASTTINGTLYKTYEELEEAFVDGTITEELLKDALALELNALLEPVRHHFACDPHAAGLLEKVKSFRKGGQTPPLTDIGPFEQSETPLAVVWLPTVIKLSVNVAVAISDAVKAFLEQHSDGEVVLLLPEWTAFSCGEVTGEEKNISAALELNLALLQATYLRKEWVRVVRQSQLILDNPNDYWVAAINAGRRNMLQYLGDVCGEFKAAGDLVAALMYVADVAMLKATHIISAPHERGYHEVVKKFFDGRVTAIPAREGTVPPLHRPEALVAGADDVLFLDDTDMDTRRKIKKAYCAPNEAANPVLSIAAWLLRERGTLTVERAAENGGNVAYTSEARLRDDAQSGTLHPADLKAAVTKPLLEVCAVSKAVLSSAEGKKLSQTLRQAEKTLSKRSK

[8] = molecular target: T4, Tyrosyl-tRNA synthetase, putative (Trypanosoma cruzi (strain CL Brener)); test: Trypanosoma cruzi tyrosyl tRNA synthetase (TcYRS) SOP; assay type: functional; conditions: 30 µM
[9] = molecular target: Chromo domain-containing protein 1 (Saccharomyces cerevisiae (strain ATCC 204508 / S288c) (Baker's yeast)) (UniProt P32657); test: ScCHD-1 Enzyme Inhibition Assay; assay type: functional; conditions: 30 µM; note: in the data most compounds retested in dose-response had high values
Chain of Chromo domain-containing protein 1 (Saccharomyces cerevisiae (strain ATCC 204508 / S288c) (Baker's yeast)) (P32657 whole entry, the tested form may be a part): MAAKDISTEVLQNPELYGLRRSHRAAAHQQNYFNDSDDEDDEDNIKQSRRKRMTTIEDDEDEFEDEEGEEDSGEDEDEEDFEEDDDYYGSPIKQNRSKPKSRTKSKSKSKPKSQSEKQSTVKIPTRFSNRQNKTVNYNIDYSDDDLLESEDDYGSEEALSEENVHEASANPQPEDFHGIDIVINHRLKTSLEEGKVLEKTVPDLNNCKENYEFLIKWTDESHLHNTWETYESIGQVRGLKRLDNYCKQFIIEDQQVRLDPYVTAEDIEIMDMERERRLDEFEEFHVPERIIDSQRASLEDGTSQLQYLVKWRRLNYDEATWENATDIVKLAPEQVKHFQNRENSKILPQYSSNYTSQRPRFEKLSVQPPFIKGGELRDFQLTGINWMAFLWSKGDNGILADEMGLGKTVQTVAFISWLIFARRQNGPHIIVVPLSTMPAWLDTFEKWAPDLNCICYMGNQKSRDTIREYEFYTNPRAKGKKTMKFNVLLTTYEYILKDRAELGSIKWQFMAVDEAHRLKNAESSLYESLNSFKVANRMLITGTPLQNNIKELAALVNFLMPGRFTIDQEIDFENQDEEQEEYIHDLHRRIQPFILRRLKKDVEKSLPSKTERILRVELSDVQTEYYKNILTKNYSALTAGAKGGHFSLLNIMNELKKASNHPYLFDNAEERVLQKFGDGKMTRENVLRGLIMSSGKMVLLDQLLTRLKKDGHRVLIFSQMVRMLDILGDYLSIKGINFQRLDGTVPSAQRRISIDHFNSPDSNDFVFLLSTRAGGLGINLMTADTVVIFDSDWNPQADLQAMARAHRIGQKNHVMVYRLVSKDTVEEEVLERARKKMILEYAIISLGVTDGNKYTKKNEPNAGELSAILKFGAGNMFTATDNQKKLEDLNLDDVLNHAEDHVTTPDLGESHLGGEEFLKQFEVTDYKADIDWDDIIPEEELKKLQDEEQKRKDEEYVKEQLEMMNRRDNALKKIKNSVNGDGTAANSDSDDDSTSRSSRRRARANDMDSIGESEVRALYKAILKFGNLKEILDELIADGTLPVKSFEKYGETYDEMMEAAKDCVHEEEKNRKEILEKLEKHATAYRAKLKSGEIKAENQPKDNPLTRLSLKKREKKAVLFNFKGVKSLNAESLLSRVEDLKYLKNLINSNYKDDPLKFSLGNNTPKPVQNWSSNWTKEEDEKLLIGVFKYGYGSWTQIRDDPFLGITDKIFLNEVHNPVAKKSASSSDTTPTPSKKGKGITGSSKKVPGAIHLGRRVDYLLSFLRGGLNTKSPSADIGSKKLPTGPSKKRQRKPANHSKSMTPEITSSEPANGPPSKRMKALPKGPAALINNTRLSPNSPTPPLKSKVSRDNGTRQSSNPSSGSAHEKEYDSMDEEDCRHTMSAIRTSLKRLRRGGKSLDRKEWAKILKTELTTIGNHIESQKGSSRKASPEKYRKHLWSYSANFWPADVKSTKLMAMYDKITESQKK

Chain of Protein translocase subunit SecA (Escherichia coli (strain K12)) (P10408 whole entry): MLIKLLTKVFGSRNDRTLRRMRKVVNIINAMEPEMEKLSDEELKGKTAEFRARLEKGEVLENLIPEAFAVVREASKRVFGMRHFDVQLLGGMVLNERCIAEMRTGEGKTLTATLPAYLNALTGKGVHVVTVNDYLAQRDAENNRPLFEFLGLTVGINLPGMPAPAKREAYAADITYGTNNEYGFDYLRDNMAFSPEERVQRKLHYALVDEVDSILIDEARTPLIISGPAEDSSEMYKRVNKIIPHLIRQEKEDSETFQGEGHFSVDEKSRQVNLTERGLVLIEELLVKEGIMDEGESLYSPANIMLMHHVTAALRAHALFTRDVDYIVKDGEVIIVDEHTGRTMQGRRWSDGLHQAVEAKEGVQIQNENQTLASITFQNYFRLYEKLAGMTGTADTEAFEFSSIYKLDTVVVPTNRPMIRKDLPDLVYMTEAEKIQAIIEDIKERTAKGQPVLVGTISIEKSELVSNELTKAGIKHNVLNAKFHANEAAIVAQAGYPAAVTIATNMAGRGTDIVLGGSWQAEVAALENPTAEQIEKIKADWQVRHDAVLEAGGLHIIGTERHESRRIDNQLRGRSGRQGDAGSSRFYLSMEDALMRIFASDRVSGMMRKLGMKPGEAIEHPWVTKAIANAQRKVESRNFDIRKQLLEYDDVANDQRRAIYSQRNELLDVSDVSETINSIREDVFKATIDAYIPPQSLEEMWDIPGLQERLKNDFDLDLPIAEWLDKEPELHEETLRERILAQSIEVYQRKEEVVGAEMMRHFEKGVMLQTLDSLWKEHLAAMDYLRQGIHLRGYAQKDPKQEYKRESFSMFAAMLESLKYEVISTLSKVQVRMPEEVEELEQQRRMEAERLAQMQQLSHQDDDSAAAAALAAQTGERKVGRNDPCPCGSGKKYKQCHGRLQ
Chain of Sialic acid-binding Ig-like lectin 9 (Homo sapiens) (Q9Y336 whole entry): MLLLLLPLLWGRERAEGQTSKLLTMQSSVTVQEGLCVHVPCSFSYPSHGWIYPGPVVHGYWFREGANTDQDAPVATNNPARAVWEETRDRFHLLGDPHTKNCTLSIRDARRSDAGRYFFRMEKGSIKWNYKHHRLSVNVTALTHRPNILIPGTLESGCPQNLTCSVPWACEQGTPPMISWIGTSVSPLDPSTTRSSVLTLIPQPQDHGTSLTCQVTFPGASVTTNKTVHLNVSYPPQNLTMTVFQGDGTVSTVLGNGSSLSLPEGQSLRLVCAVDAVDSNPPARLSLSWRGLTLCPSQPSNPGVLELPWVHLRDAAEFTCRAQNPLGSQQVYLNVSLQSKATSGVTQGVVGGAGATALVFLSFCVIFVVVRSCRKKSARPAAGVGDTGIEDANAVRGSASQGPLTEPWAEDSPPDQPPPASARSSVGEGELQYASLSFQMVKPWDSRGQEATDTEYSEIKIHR

SMILES	Percent Effect [1] [%]	Percent Effect [2] [%]	Percent Effect [3] [%]	Percent Effect [4] [%]	Percent Effect (Trypanosoma cruzi) [%]	Percent Effect ([5]; 33.3 µM) [%]	Percent Effect [6]	Percent Effect (N/A)	Percent Effect (Homo sapiens) [%]	Percent Effect [7] [%]	Percent Effect [8] [%]	Percent Effect [9] [%]	Percent Effect ([5]; 30 µM) [%]
CN1CCCC1c1ccc(C(=O)N2CCc3ccccc3C2)s1 (stereo not given)	-3.53	-16.2	2.64	-7.08	-3.81	-2.73	74.8% and 75.3% and 64.5%	44.8% and 43.9%	16.1	3.23	-3.7	7.75	–
OC(CN(Cc1ccccc1)Cc1ccncc1)c1cccs1 (stereo not given)	3.55	2.7	-2.19	5.24	4.79	25.1	10.2%	–	5.3	1.07	6.17	-8.61	5.95
O=C(c1cn(-c2ccccc2Cl)nn1)N1CCCSCC1	-4.85	16.2	-2.86	38.1	5.57	3.72	49.8% and 55.2% and 47.1%	26.3% and 26%	0.244	2.15	16.1	-4.55	–
O=C(Cn1nc2c(cc1=O)CCCC2)N[C@@H](Cc1ccccc1)C(=O)O	0.621	9.33	0.52	-1.3	0.197	0.88	16.1%	–	24.4	5.29	12.8	-9.91	0.54
CCC(C(=O)NCc1ccncc1)N(c1ccc(OC)cc1)S(C)(=O)=O (stereo not given)	-4.48	2.67	-7.64	14	4.97	3.65	2.27%	–	6.36	4.92	8.64	-13.6	2.7
O=c1[nH]c2c(c(=O)n1C1CCCCC1)CCC2NCCc1ccccc1 (stereo not given)	-2.86	1.33	-8.89	6.39	2.75	-3.35	2.22%	–	-14.6	-3.17	0	-3.17	1.62
CN(C)C(=O)[C@@H]1CCO[C@@H]2CCN(Cc3ccccc3)C[C@@H]21	-1.18	2.7	-0.272	-1.07	-6.45	2.92	20.5%	–	10	7.92	8.54	-0.0601	-1.62
O=C1CC(c2ccsc2)c2c(n(C3CCOCC3)[nH]c2=O)N1 (stereo not given)	-5.06	-30.7	-12.7	0.762	2.36	2.64	16.4%	–	1.56	6.35	15.4	-7.86	2.7
Cc1cnn(CC2CCCN2CC(=O)N(C)Cc2ccc(C)o2)c1 (stereo not given)	-0.338	0	-4.82	2.25	5.21	0.476	34.4% and 30.7% and 30.2%	12.9% and 15.3%	-9.55	5.82	7.32	-2.6	–
CNC(=O)[C@@H]1C[C@H]2CN(C(=O)c3ccco3)C[C@H]2N1C	-1.85	2.67	-2.42	4.75	-3.67	-21	3.76%	–	-3.26	4.17	5	-5.57	-9.19
